Methyltransferases = Primary Screen for Target Class Profiling of Small Molecule Inhibitors of Methyltransferases; purified enzyme, MTase-Glo SAH luminescence; stronger effect = lower value; calls only at 40 µM; 25,000 tested, 3.9% active; AID 1745853, 2022; call rule not given here
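Each enzyme was assayed with SAM and its substrate. SAH formation detected by MTase-Glo luminescence; single-point 40 uM screen[…].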
MTase-Glo ctr = Counterscreen for Target Class Profiling of Small Molecule Inhibitors of Methyltransferases; shares compounds with Methyltransferases; MTase-Glo coupled enzymes, SAH conversion luminescence, no MTase; Potency, µM (highest dose often 57.3 µM), without a hit: at the highest dose activity change, negative = inhibition, hits mostly inhibitors; 180 tested, 6% active; active means well fitted inhibition curve with a large enough effect; further: potency means the concentration at half of the fitted maximal effect
* hit, by the source's call; [ ] = another dose, or the depositor's remark. The entries come from a sample that favours hits as a whole. On the % scale 0 is the no-effect control and ±100 the full control effect.

For CC1(C(=O)NC2CCCCCC2)Cn2c(c(-n3cccc3)c3cc(F)ccc32)C(=O)N1Cc1ccccc1 (stereo not given) the results were Methyltransferases inactive.
For COc1cccc(OC)c1-c1cc(C(=O)N[C@@H](CC(C)C)C(=O)O)nn1-c1ccnc2cc(Cl)ccc12 the results were Methyltransferases inactive.
CCCn1c(=O)c2ccccc2n2c(SCC(=O)NC(C)C)nnc12 was read as Methyltransferases inactive.
For CCCn1c(=O)c2ccccc2n2c(SCC(=O)Nc3cccc(Cl)c3)nnc12 the results were Methyltransferases inactive.
For O=C(CSc1nnc2n(CCc3ccccc3)c(=O)c3ccccc3n12)Nc1ccccc1F the results were Methyltransferases inactive.
CCCCOc1ccc(CNC(=O)c2cc3n(n2)CC(C)(C(=O)NCc2ccc(C)cc2)N(C)C3=O)cc1 (stereo not given) was read as Methyltransferases inactive.
`Cc1ccc(NC(=O)N2CCn3c(C)ccc3C2C(C)C)c(C)c1` (stereo not given) gave Methyltransferases inactive.
COc1ccc(-c2cc3n(n2)CC(C)(C(=O)NCc2ccccc2)N(CCc2ccc(Cl)cc2)C3=O)cc1 (stereo not given) was read as Methyltransferases inactive.
Screening O=C(Nc1ccccc1)c1cnc2c(c1)N(C(=O)Cc1ccc(O)cc1)CCC2 returned Methyltransferases active and MTase-Glo ctr -5.5%[85.7 µM].
Cc1ccc(Cn2c(=O)c3ccc(C(=O)NC(C)C)cc3n3c(=O)n(Cc4cccc(C)c4)nc23)cc1 was read as Methyltransferases inactive.
`Cc1cc(Cl)ccc1NC1CN(C(=O)OC(C)(C)C)C1` gave Methyltransferases inactive.
Screening CN1CCN(c2nc3cc(C(F)(F)F)ccc3n3cccc23)CC1 returned Methyltransferases inactive.
`Cc1ccsc1CCNS(=O)(=O)c1ccc2[nH]c3c(c2c1)CCCC3` gave Methyltransferases inactive.
Screening CCCn1c(=O)c2cc(F)ccc2n2c(SCc3ccc(F)cc3)nnc12 returned Methyltransferases inactive.
`CCCn1c(=O)c2ccccc2n2c(=O)n(CC(=O)c3ccc(OCC)cc3)nc12` gave Methyltransferases inactive.
For O=C1OCCC1CCC(=O)N1CCc2c(nc(-c3ccccc3)[nH]c2=O)C1 (stereo not given) the results were Methyltransferases inactive.
For CC(=O)N1CC[C@H](c2nc3ccc(C#N)cc3[nH]2)C1 the results were Methyltransferases inactive.
Cc1noc(C)c1-c1cc2c(cc(C)n2CCN(C)C)c(Nc2ccncn2)n1 was read as Methyltransferases active and MTase-Glo ctr -3.2%[85.7 µM].
`CN1CCN(CCCNC(=O)c2cc3n(n2)CC(C)(C(=O)NCc2ccccc2)N(C)C3=O)CC1` (stereo not given) gave Methyltransferases inactive.
O=C(Nc1ccccc1)c1cc2n(n1)CCN(C(=O)COc1ccccc1)C2 was read as Methyltransferases inactive.
CCCn1c(=O)c2ccccc2n2c(=O)n(CC(=O)Nc3ccc(OC)cc3)nc12 was read as Methyltransferases inactive.
Screening CCCc1cc(C(=O)N2CCc3c(nc(-c4cccnc4)[nH]c3=O)C2)n[nH]1 returned Methyltransferases inactive.
Screening CN1CC2(CCN(C(=O)c3cccn3C)CC2)CC(c2ccccc2)C1=O (stereo not given) returned Methyltransferases inactive.
For CCCCCNC(=O)c1ccc2c(=O)nc3c(-c4ccccc4)n[nH]n3c2c1 the results were Methyltransferases inactive.
CCC(C)NC(=O)c1ccc2c(=O)n(C(C)C)c3nn(Cc4cccc(Cl)c4)c(=O)n3c2c1 (stereo not given) was read as Methyltransferases inactive.
Screening CC(C)CCn1c(=O)c2ccccc2n2c(SCc3ccccc3)nnc12 returned Methyltransferases inactive.
Screening O=C(CCn1ccc2cc(S(=O)(=O)N3CCCCC3)ccc21)NCc1cccnc1 returned Methyltransferases inactive.
O=C(O)/C=C/c1ccc(-c2ccc(O)c(C34CC5CC(CC(C5)C3)C4)c2)cc1 was read as Methyltransferases active.
For Cc1cnc(CCNC(=O)c2n[nH]c(=O)c3ccccc23)n1C1CCCCC1 the results were Methyltransferases active and MTase-Glo ctr -5.7%.
For Cc1ccc2c(c1)c(-n1cccc1)c1n2CC(C)(C(=O)NCCC(C)C)N(Cc2cccs2)C1=O (stereo not given) the results were Methyltransferases inactive.
Screening COC(=O)[C@@H]1Cc2ncn(Cc3ccc(Cl)cc3)c2CN1CCCc1ccccc1 returned Methyltransferases active and MTase-Glo ctr 11.1µM*.
Screening Cc1cc(-c2nc3ccncc3[nH]2)c(C)[nH]1 returned Methyltransferases active and MTase-Glo ctr -3.1%[114 µM].
Screening CNc1cc(C2CC(NC(=O)COc3ccc(Cl)cc3C)C2)nc(N)n1 (stereo not given) returned Methyltransferases active and MTase-Glo ctr 2.71µM*.

Source: PubChem BioAssay
